“And” between values parts separate entries of the source, which are not always exact repeats. Equal entries are not always repeated. The campaign covered roughly 5,500 compounds. About 2,000 (36%) were called active. Not shown: some 18% with an inconclusive outcome. Cut-off read from the data, not from the text of the source: active = normalized growth mostly below about 0.91 (no sharp cut-off); inconclusive = no clear call, values can overlap the other calls; inactive = mostly above about 0.92. Some of the results follow.
Assay: chemical genetic growth profiling, strain panel (AID 1159580);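 note: tested at 20 µM; growth read once vehicle control cultures reached saturation at 30 °C; 1 = growth at the plate median or of vehicle wells; lower values mean less growth of the strain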
Conditions: S. cerevisiae deletion strains, growth OD

Measured: normalized growth

COP(=S)(OC)Oc1ccc([N+](=O)[O-])cc1
inactive: locus YAL013W, strain DEP1, stronger effect = lower value 1.03 | locus YAL021C, strain ccr4, stronger effect = lower value 1.01 | locus YAL026C, strain drs2, stronger effect = lower value 0.995 | locus YAL030W, strain snc1, stronger effect = lower value 1 | locus YBL061C, strain skt5, stronger effect = lower value 1 | locus YBR009C, strain hhf1, stronger effect = lower value 0.995 | locus YBR021W, strain FUR4, stronger effect = lower value 1.01 | locus YBR023C, strain chs3, stronger effect = lower value 0.994 | locus YBR171W, strain sec66, stronger effect = lower value 0.994 | locus YBR229C, strain ROT2, stronger effect = lower value 0.96 | locus YBR231C, strain swc5, stronger effect = lower value 0.988 | locus YBR279W, strain paf1, stronger effect = lower value 1 | locus YCL011C, strain gbp2, stronger effect = lower value 0.992 | locus YCL016C, strain dcc1, stronger effect = lower value 0.99 | locus YCL029C, strain bik1, stronger effect = lower value 0.975 | locus YCL061C, strain MRC1, stronger effect = lower value 0.991 | locus YCL069W, strain vba3, stronger effect = lower value 0.996 | locus YCR088W, strain abp1, stronger effect = lower value 0.99 | locus YDL005C, strain med2, stronger effect = lower value 0.991 | locus YDL035C, strain GPR1, stronger effect = lower value 0.988 | locus YDL040C, strain nat1, stronger effect = lower value 0.993 | locus YDL074C, strain BRE1, stronger effect = lower value 0.949 | locus YDL101C, strain DUN1, stronger effect = lower value 0.973 | locus YDL134C, strain PPH21, stronger effect = lower value 0.988 | locus YDL185W, strain tfp1, stronger effect = lower value 0.958 | locus YDL192W, strain arf1, stronger effect = lower value 0.972 | locus YDR001C, strain nth1, stronger effect = lower value 1 | locus YDR069C, strain doa4, stronger effect = lower value 0.956 | locus YDR101C, strain arx1, stronger effect = lower value 0.984 | locus YDR137W, strain rgp1, stronger effect = lower value 0.885 | locus YDR150W, strain NUM1, stronger effect = lower value 0.975 | locus YDR159W, strain sac3, stronger effect = lower value 0.981 | locus YDR162C, strain NBP2, stronger effect = lower value 0.978 | locus YDR195W, strain ref2 1 | locus YDR297W, strain sur2, stronger effect = lower value 0.996 | locus YDR318W, strain mcm21, stronger effect = lower value 0.98 | locus YDR334W, strain swr1, stronger effect = lower value 0.998 | locus YDR335W, strain msn5, stronger effect = lower value 1.01 | locus YDR388W, stronger effect = lower value 0.983 | locus YDR392W, strain spt3, stronger effect = lower value 0.922 | locus YDR502C, strain sam2, stronger effect = lower value 0.971 | locus YEL003W, strain gim4, stronger effect = lower value 0.996 | locus YEL037C, strain rad23, stronger effect = lower value 0.999 | locus YEL061C, strain CIN8 (second series), stronger effect = lower value 1 | locus YEL061C, strain CIN8, stronger effect = lower value 0.976 | locus YER015W, strain faa2, stronger effect = lower value 0.996 | locus YER016W, strain bim1, stronger effect = lower value 0.997 | locus YER110C, stronger effect = lower value 0.963 | locus YER111C, strain swi4, stronger effect = lower value 1 | locus YER155C, strain BEM2 (second series), stronger effect = lower value 0.94 | locus YER155C, strain BEM2, stronger effect = lower value 1.01 | locus YER167W, strain BCK2, stronger effect = lower value 0.979 | locus YFR010W, strain ubp6, stronger effect = lower value 0.999 | locus YGL078C, strain dbp3, stronger effect = lower value 0.985 | locus YGL086W, strain mad1, stronger effect = lower value 0.994 | locus YGL167C, strain pmr1, stronger effect = lower value 0.992 | locus YGL173C, strain kem1, stronger effect = lower value 0.99 | locus YGL227W, strain vid30, stronger effect = lower value 0.993 | locus YGL240W, strain doc1, stronger effect = lower value 0.987 | locus YGL248W, strain PDE1, stronger effect = lower value 0.966 | locus YGL253W, strain hxk2, stronger effect = lower value 0.999 | locus YGR078C, strain PAC10, stronger effect = lower value 0.989 | locus YGR135W, strain pre9, stronger effect = lower value 0.976 | locus YGR229C, strain SMI1, stronger effect = lower value 0.99 | locus YGR252W, strain gcn5, stronger effect = lower value 0.968 | locus YHR013C, strain ard1, stronger effect = lower value 1.02 | locus YHR027C, strain rpn1, stronger effect = lower value 0.987 | locus YHR030C, strain SLT2, stronger effect = lower value 0.998 and 0.993 | locus YHR079C, strain IRE1 (second series), stronger effect = lower value 0.984 | locus YHR079C, strain IRE1, stronger effect = lower value 0.988 | locus YHR094C, strain hxt1, stronger effect = lower value 0.987 | locus YHR129C, strain ARP1, stronger effect = lower value 0.978 | locus YHR142W, strain chs7, stronger effect = lower value 0.965 | locus YHR200W, strain rpn10, stronger effect = lower value 0.987 | locus YIL066C, strain RNR3, stronger effect = lower value 0.967 | locus YIL073C, strain SPO22, stronger effect = lower value 0.993 | locus YIL125W, strain kgd1, stronger effect = lower value 0.971 | locus YIR030C, strain dcg1, stronger effect = lower value 0.98 | locus YJL092W, strain hpr5, stronger effect = lower value 0.996 | locus YJL095W, strain BCK1 (second series), stronger effect = lower value 0.993 | locus YJL095W, strain BCK1, stronger effect = lower value 0.974 and 1.01 | locus YJL115W, strain asf1, stronger effect = lower value 0.986 | locus YJL129C, strain trk1, stronger effect = lower value 0.988 | locus YJL134W, strain LCB3, stronger effect = lower value 0.984 | locus YJL154C, strain vps35, stronger effect = lower value 1 | locus YJL164C, strain tpk1, stronger effect = lower value 0.99 | locus YJL166W, strain qcr8, stronger effect = lower value 0.983 | locus YJL168C, strain set2, stronger effect = lower value 0.982 | locus YJL187C, strain SWE1 (second series), stronger effect = lower value 0.983 | locus YJL187C, strain SWE1, stronger effect = lower value 1.02 | locus YJR043C, strain POL32, stronger effect = lower value 0.983 | locus YJR066W, strain TOR1, stronger effect = lower value 0.953
